# In article PMC7862700, “An all-to-all approach to the identification of sequence-specific readers for epigenetic DNA modifications on cytosine”:
# Assays:
# Assay in all cases: DAPPL (digital affinity profiling via proximity ligation, sequencing); 10 mM Tris-HCl pH 7.5, 50 mM NaCl, 1 mM DTT, 4% glycerol, room temperature, 30 min; GST-TFs on glutathione beads, 16-mer random dsDNA library, 0.1% formaldehyde crosslink after washing; high values mean tight binding
# Conditions in all cases: protein: recombinant; tags: N-terminal GST; dsDNA, one strand shown
# ETV1 = ETV1 (Homo sapiens, UniProt P50549 1-477)
# Method in brief: (§1)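 Pools of DNA-barcoded human transcription factors, expressed in yeast as GST fusions on glutathione beads and combined with a tag-only sample, were incubated with 200 nmole of a 16-mer random double-stranded DNA library. Incubation took 30 min at room temperature in Tris/NaCl/DTT/glycerol buffer and was followed by washing, 0.1% formaldehyde crosslinking, proximity ligation (BsaI/T4 ligase, 1 h, 37 °C), PCR amplification and sequencing on an Illumina NextSeq500. Binding signal is the ratio of a hexamer's read frequency for a factor to its frequency for the tag-only sample.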
# ERF = target: T1, ERF (Homo sapiens, UniProt P50548 1-548)
# T1 sequence: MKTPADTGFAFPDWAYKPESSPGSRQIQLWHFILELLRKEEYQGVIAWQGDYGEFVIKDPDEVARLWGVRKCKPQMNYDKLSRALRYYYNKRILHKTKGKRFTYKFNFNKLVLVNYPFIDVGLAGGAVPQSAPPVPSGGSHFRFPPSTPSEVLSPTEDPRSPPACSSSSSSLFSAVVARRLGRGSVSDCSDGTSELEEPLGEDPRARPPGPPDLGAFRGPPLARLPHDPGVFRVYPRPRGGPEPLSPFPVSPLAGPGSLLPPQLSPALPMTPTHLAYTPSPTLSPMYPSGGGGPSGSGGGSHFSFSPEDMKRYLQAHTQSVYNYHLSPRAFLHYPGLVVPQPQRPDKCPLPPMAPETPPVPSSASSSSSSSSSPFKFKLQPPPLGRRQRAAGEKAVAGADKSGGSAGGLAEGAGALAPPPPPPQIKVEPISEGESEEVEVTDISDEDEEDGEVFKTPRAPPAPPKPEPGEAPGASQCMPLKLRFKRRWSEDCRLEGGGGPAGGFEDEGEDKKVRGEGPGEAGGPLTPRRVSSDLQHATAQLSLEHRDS
# Method in brief: as §1
# ETV3L = target: T2, ETV3L (Homo sapiens, UniProt Q6ZN32 1-361)
# T2 sequence: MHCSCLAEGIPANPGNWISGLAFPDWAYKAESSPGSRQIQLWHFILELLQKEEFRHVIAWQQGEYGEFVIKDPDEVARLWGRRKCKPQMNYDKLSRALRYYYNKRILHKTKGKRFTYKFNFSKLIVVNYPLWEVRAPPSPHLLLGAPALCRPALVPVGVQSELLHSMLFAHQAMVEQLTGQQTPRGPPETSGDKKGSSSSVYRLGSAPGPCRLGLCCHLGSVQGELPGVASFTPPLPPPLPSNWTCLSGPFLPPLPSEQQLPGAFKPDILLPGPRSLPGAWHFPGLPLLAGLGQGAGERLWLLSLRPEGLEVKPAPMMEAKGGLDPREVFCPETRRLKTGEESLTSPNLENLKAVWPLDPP
# Method in brief: as §1
# ETS2 = target: T3, ETS2 (Homo sapiens, UniProt P15036 1-469)
# T3 sequence: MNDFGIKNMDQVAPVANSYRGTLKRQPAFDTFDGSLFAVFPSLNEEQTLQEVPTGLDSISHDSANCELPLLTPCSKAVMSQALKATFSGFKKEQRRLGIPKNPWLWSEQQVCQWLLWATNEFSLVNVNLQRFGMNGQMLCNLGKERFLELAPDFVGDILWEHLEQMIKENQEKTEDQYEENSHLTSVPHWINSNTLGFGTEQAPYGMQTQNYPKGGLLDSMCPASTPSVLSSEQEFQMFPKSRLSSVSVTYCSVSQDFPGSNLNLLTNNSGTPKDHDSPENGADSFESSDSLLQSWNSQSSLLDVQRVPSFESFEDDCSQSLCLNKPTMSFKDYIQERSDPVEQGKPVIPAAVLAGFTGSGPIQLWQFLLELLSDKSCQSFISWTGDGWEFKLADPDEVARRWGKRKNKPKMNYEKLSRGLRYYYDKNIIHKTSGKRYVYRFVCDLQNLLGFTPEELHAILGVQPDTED
# Method in brief: as §1
# SPDEF = target: T4, SPDEF (Homo sapiens, UniProt O95238 1-335)
# T4 sequence: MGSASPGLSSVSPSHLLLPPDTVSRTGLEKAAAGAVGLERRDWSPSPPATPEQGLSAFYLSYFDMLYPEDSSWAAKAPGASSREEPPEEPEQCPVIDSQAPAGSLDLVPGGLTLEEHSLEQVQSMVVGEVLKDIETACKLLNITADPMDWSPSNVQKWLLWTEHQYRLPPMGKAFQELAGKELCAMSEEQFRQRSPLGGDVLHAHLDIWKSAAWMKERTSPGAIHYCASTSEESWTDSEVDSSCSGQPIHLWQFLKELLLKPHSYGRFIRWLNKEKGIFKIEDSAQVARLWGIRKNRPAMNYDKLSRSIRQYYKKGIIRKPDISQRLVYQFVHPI
# Method in brief: as §1
# ETV7 = target: T5, ETV7 (Homo sapiens, UniProt Q9Y603 1-341)
# T5 sequence: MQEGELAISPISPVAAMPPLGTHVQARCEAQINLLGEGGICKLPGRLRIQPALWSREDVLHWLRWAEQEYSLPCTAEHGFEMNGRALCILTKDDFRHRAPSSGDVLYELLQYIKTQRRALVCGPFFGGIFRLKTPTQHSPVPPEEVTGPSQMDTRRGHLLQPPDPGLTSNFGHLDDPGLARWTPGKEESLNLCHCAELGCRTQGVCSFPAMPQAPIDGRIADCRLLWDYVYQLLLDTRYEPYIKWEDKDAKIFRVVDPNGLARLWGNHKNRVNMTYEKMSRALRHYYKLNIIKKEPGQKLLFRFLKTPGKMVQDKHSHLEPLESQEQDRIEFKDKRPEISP
# Method in brief: as §1
# ELF5 = target: T6, ELF5 (Homo sapiens, UniProt Q9UKW6-2 1-255)
# T6 sequence: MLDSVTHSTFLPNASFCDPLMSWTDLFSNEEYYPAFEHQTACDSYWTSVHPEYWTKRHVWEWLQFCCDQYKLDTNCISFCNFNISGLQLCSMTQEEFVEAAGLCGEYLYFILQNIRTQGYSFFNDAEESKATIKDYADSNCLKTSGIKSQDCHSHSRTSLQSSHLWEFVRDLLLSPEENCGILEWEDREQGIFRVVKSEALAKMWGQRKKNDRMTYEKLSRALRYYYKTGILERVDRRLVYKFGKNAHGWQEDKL
# Method in brief: as §1
# ETV3 = target: T7, ETV3 (Homo sapiens, UniProt P41162-2 1-143)
# T7 sequence: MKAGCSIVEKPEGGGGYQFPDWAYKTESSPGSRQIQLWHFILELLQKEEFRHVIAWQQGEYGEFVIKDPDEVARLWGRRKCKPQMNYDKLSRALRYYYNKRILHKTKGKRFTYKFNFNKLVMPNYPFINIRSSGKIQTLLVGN
# Method in brief: as §1
# ETV6 = ETV6 (Homo sapiens, UniProt P41212 1-452)
# Method in brief: as §1
# Chain of ETV6 (P41212 whole entry): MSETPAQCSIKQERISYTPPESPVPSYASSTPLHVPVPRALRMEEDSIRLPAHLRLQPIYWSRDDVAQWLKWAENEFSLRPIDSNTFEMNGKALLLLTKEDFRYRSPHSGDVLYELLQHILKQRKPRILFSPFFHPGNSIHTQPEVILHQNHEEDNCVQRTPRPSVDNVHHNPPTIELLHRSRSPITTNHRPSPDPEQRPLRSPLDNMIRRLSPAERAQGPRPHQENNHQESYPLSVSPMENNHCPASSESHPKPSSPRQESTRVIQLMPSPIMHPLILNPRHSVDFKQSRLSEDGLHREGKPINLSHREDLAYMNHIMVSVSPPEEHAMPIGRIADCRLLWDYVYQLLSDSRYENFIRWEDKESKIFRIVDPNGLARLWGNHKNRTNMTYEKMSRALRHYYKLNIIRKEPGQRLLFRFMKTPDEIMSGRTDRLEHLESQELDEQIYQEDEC
# Chain of ETV1 (P50549 whole entry, the tested form may be a part): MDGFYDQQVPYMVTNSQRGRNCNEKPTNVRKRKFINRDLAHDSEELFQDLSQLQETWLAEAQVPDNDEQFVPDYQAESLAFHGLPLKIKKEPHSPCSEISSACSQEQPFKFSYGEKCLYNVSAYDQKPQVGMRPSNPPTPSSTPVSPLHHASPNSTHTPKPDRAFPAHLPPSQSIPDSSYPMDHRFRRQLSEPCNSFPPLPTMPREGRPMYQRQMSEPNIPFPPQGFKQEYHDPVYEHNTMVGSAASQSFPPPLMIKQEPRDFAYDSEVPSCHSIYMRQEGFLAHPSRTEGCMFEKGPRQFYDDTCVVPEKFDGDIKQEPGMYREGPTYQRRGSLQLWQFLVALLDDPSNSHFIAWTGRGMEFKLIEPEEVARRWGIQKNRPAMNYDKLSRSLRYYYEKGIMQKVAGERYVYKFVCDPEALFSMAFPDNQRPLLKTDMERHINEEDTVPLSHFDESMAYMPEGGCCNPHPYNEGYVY
sequence,measurement,setting,value
TCTCAT,binding signal,ETV1,"1.38 fold enrichment (6-mer frequency, TF over GST control)"
same,binding signal,ERF,"1.26 fold enrichment (6-mer frequency, TF over GST control)"
same,binding signal,ETV3L,"1.32 fold enrichment (6-mer frequency, TF over GST control)"
same,binding signal,ETS2,"1.26 fold enrichment (6-mer frequency, TF over GST control)"
same,binding signal,SPDEF,"1.33 fold enrichment (6-mer frequency, TF over GST control)"
same,binding signal,ETV7,"1.11 fold enrichment (6-mer frequency, TF over GST control)"
same,binding signal,ELF5,"1.24 fold enrichment (6-mer frequency, TF over GST control)"
same,binding signal,ETV3,"1.37 fold enrichment (6-mer frequency, TF over GST control)"
same,binding signal,ETV6,"1.14 fold enrichment (6-mer frequency, TF over GST control)"
